# In the library only some 6.9% were active in any assay of this set; here they are far more common.
# Mdm2 MdmX PPI = inhibitors of human Mdm2/MdmX interaction; O15151+Q00987; AID 485346; actives 3% (n = 330,000); SaOS-2 split-luciferase Mdm2/MdmX complementation, luminescence; inhibition, % at 8 µM;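 active = inhibition of at least 50% at 8 µM in the primary screen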
# Beta apoptosis = beta cell apoptosis inhibition | protection from apoptosis, % (concentration not given with the values) | INS-1E cytokine-induced death, ATP luminescence, 48 h; percent of positive-control rescue, neutral wells zero | actives 0.8% (n = 300,000);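 active = Every replicate reaches about 75%, or at least half do and their mean reaches it too, limit read from the data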;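 also: 0% = cytokine-treated negative control wells and 100% = positive control rescue; higher means more ATP so stronger rescue from cytokine killing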
# SKKanGAS inh = inhibitors of SKKanGAS S. pyogenes growth in kanamycin (SK-promoter or general growth effect). AID 1662. actives 1.3% (n = 300,000). inhibition, % at 7.5 µM. BacTiter-Glo, 6 h;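 active = mean replicate score, as percent of positive control median, at least 50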;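 also: strain carries kanamycin resistance gene driven by streptokinase promoter and grows in 40 µg/ml kanamycin; loss of luminescence reflects streptokinase promoter inhibition or plain growth inhibition; 0% = median of DMSO wells and 100% = positive control at its reference dose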
# CSC inhib = blocks cancer stem cells | actives 1.1% (n = 300,000) | cancer stem cell-like cells viability, luminescence | AID 2717 | inhibition, % at 7.5 µM; in the data active = inhibition above about 75%; tested in HMLE shEcad cells
# NR3A LBD binder = modulates the human NR3A ligand-binding domain. NR3A LBD differential scanning fluorimetry, Tm shift; 0% = protein alone, 100% = glycine-bound protein. Tm shift relative to glycine control, % at 25 µM. actives 2.5% (n = 340,000). AID 1259313;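 active = melting temperature shift of at least 10% of the positive control shift, at one fixed dose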
# MPTP inh = blocks calcium-induced mitochondrial swelling. isolated mouse mitochondria, Ca2+ swelling absorbance, 30 min. inhibition, % at 10 µM. actives 1.4% (n = 360,000);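 active = inhibition of 50% or more, scaled per plate between neutral and stimulator controls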;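 also: 0% = DMSO wells given calcium and 100% = 1 mM EGTA wells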
# Active calls of the source: *; x = no result given.
SMILES,Mdm2 MdmX PPI,Beta apoptosis,SKKanGAS inh,CSC inhib,NR3A LBD binder,MPTP inh
CCC(Oc1ccccc1)C(=O)Nc1ccccc1C(=O)N1CCOCC1 (configuration not stated),15,1,-2,-7,13*,-1
CC(=O)c1sc(NC(=O)CCc2ccccc2)nc1C,x,x,x,x,x,1
COc1ccc(/C=C2\SC(=S)N(CCC(=O)Nc3cccc(O)c3)C2=O)cc1,9,x,9,x,35*,0
COc1ccc2c(c1)CCc1c(C(=O)N3CC4(C)CC3CC(C)(C)C4)noc1-2 (configuration not stated),21,-2,17,95*,0,4
Cn1c(C(=O)N2CCCC(C(=O)c3ccc(C(F)(F)F)cc3)C2)cc(=O)n(C)c1=O (configuration not stated),-23,x,-6,1,0,0
N#CCCN(CCC#N)S(=O)(=O)c1ccc(C(=O)Nc2nc(-c3ccccc3)c(C(=O)c3ccccc3)s2)cc1,-5,0,30,20,12*,2
CC(=O)c1ccc(NC(=S)N(C)C2CCN(C)CC2)cc1,-23,-5,-12,12,20*,-13
COc1ccc2cc(C(=O)Nc3ccc(S(N)(=O)=O)cc3)sc(=O)c2c1OC,10,3,11,-15,23*,-4
CCOc1ccc(-c2ccc(/C=C3/C(=N)N4C=CSC4=NC3=O)o2)c([N+](=O)[O-])c1,x,21,19,42,14*,4
O=c1[nH]c(NCCCO)nc2c1C1(CCCC1)Cc1ccccc1-2,15,104*,-11,41,-11,4
O=C(O)c1cn(C2CC2)c2cc(N3CCN(S(=O)(=O)c4ccc5c(c4)OCCO5)CC3)c(F)cc2c1=O,12,11,121*,-1,0,-5
Cc1cc(O)c(NC(=S)NC(=O)c2ccc(-c3ccc(Cl)cc3)o2)cc1C,26,0,92*,5,30*,4
CC(C)(C)c1cc(CCC(=O)NNC(=O)c2ccco2)cc(C(C)(C)C)c1O,20,0,23,-3,-1,1
Cc1nc2ccccc2nc1N/N=C/c1ccc(O)cc1,-36,1,1,5,11*,0
Cc1c(C(=O)Nc2cccc([N+](=O)[O-])c2)sc2ncn(CC(=O)N3CCOCC3)c(=O)c12,0,-3,6,7,-24,0
CC1=C(C(=O)N2CCOCC2)CC(CC(=O)NCc2cccs2)C(=O)N1Cc1ccccc1 (configuration not stated),x,x,x,x,x,-3
COc1ccc(C(C(=O)NC2CCCC2)N(C(=O)c2ccoc2C)c2ccc(C)c(C)c2)cc1 (configuration not stated),14,3,-16,38,-1,2
CCOC(=O)C1(C)CCCN(C(=O)COc2ccccc2)C1 (configuration not stated),x,x,x,x,x,-1
Cc1ccc(/C(N)=N/OC(=O)c2cccs2)cc1,-20,-1,-14,-10,-11,1
O=[N+]([O-])c1ccc(CP(=O)(c2ccccc2)c2ccccc2)cc1,-4,22,3,81*,1,1
COc1ccc2sc(-c3ccc(N(C)C)cc3)c(C#CCCO)c2c1,47,3,x,122*,-5,3
CC(/C=C1\SC(=S)N(CCCC(=O)Nc2ccc(C(=O)O)cc2)C1=O)=C\c1ccccc1,1,3,121*,x,8,4
COc1cccc(C=Nc2ccc(C)c(F)c2)c1O,-7,x,-4,-10,13*,-3
C[C@@H]1CC=C[C@@H]2[C@H]1C(=O)N(Cc1ccccc1)[C@H]2c1ccccc1Br,2,x,x,x,3,-1
C=C1CC[C@@H]2[C@](C)(CO)[C@H](O)CC[C@@]2(C)[C@@H]1C/C=C1/C(=O)OCC1O (some centres not stated),x,x,x,x,-2,-2
COc1cccc(/C=N/n2c(N)c(S(=O)(=O)c3cccs3)c3nc4ccccc4nc32)c1,25,5,19,-5,1,2
O=C(N/N=C/c1c[nH]c2ccc(Br)cc12)C1CC1,15,-4,13,-6,10*,5
Cc1ccc(S(=O)(=O)NC(=O)NCCCN2CCOCC2)cc1,-19,-6,-4,-7,-2,0

# Source: PubChem BioAssay (several laboratories)
